# Test results from the supplement of paper PMC6555819.
# Tests used:
# Assay in all cases: PBM binding z-score (relative to random genomic background probes); higher = stronger binding; sequences stand for … in GC…GCGATTGACAGCGTAGAATGAAGG
# [1] = tested on: FXR:RXRa (NR concentration 270 nM, RXRa partner concentration 90 nM)
# Method in brief: (§1)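 Binding buffer was PBS pH 7.4 with 2% milk, 0.02% Triton X-100, 1 mM DTT, 0.2 mg/mL BSA and 0.4 mg/ml salmon testes DNA. In it, ligand-free nuclear receptor dimers were incubated 1 h on custom Agilent 4×180K protein-binding microarrays carrying double-stranded probes. Antibodies against each partner (one per run) detected binding, and z-scores were calculated against random background probes after regression normalization of scanned fluorescence.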
# [2] = tested on: LXRa:RXRa (NR concentration 270 nM, RXRa partner concentration 90 nM)
# Method in brief: as §1
# [3] = tested on: LXRa homodimer (NR concentration 270 nM)
# Method in brief: as §1
# [4] = tested on: LXRb:RXRa (NR concentration 270 nM, RXRa partner concentration 90 nM)
# Method in brief: as §1
# [5] = tested on: LXRb homodimer (NR concentration 270 nM)
# Method in brief: as §1
# [6] = tested on: PPARa:RXRa (NR concentration 270 nM, RXRa partner concentration 90 nM)
# Method in brief: as §1
# [7] = tested on: PPARg:RXRa (NR concentration 180 nM, RXRa partner concentration 90 nM)
# Method in brief: as §1
# [8] = tested on: PPARg:RXRa 270nM:90nM, anti-RXR (NR concentration 270 nM, RXRa partner concentration 90 nM)
# Method in brief: as §1
# [9] = tested on: PPARg:RXRa 30nM:10nM, anti-RXR (NR concentration 30 nM, RXRa partner concentration 10 nM)
# Method in brief: as §1
# [10] = tested on: PPARg:RXRa 90nM:30nM, anti-RXR (NR concentration 90 nM, RXRa partner concentration 30 nM)
# Method in brief: as §1
Sequence,PBM binding z-score [1],PBM binding z-score [2],PBM binding z-score [3],PBM binding z-score [4],PBM binding z-score [5],PBM binding z-score [6],PBM binding z-score [7],PBM binding z-score [8],PBM binding z-score [9],PBM binding z-score [10]
ATCTCTAGGTAAAAGTTCAGTGACTCCCGAGGAT,1.09,2.16,1.64,1.38,0.749,4.12,8.08,8.15,8.38,8.98
CATCCAAGGTCATAGGAGGTCAGTGAAGACAGAT,7.76,7.88,6.67,6.38,1.99,6.12,6.25,6.07,3.14,4.93
AGAATGAGGTTAGGATCAGGGAAACAGAATACAT,0.875,0.506,-0.0173,1.16,0.0197,2.19,1.11,1,0.649,0.78
ATCGAAAGGTCGACGTGGTGAGTATACACCGTTT,4.21,3.3,0.0877,2.49,0.332,4.08,2.08,2.66,1.01,1.77
CTACCAAGGTGAACAAGGTCGGTGATTACTATTC,0.778,0.251,-0.361,0.578,-0.54,1.69,0.819,0.753,-0.269,0.288
ACTATTAGTTGACTTAGGGCAACCTATACGACGC,0.173,0.433,0.321,0.316,0.731,0.252,1.02,0.258,0.33,0.444
TCTAGTTGGTTAAAGGTCACACACTCGAAATGCG,5.51,5.54,4.45,5.47,2.22,6.63,9.55,8.64,8.96,9.31
TTACCAAGGTGAGCTGAGGTCGTTGGTCCAACTC,1.55,1.34,-0.436,0.439,-1.02,1.67,-0.467,0.63,-0.5,0.00719
GCTGCTAGGTCAGGTTGGCCAGCTAACGGGTACG,1.01,0.472,-0.875,0.118,-0.715,1.32,0.322,0.756,-0.322,0.219
CTTATTAGTTGACCATAAGGGCAACCGAAGCTCG,0.831,0.356,0.185,0.373,0.837,0.629,0.439,0.266,0.208,0.259
TCTTGCAGATCAATAGAGGTTAAGAAAGTGCGCT,0.606,3.34,0.219,2.04,-0.44,1.9,-0.17,1.1,1.84,1.35
CTACCACGGTGAACAAGGTCGTTGATTACTATTC,0.517,0.708,0.301,1.4,-0.058,1.28,0.357,0.508,-0.252,0.141
ATATTTAGGTTATCGGGTCATTCAGTTTGCGCAT,3.46,3.38,3.11,3.44,2.37,4.75,5.55,5.51,3,4.66
CCTACCGGGCCATTCAGAGGTCATTGATCATATG,3.15,4.65,6.83,4.07,0.358,3.77,1.05,2.26,0.311,1.27
ATCTCTATGTAAAAGTTCAGTGAATCCCGAGGAT,0.48,1.17,1.3,0.915,0.829,2.49,3.27,4.6,3.31,4.95
CCGACTGGGGCAGAAAGGTTACCAAACCATCCGG,0.151,0.796,-0.38,1.02,-0.812,2.22,1.48,2.84,0.501,2.07
AGAACGAGGGCACGCTGAGTTGATACCAGAGTAG,0.816,0.364,-0.278,0.0367,-0.613,1.76,2.2,1.8,0.433,1.03
CGTCCAAGATCAAGGTCAGTGAAAGAGACTCGAA,1.53,1.53,0.459,1.7,-0.296,2.7,0.906,1.19,0.0233,0.76
GTACCAAGGTAAATAGGTCGTTGATGAGTAGGCG,0.0892,0.228,-0.0943,0.151,-0.264,1.73,1.37,1.34,0.667,0.78
